Measured values: the supplement of paper PMC11417369
Over roughly 25,000 sequences, “ln(normalized median fluorescence intensity)” has its median near 9.7; the highest 2% begin near 11. Only a selection was taken, and the highest values are over-represented in it overall.

Test system: PfAP2-HC AP2 domain (GST-tagged)
Assay: gcPBM binding intensity (ln(normalized median fluorescence intensity)); higher = stronger DNA binding
Procedure, shortened: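 For binding intensity, the highest Masliner-normalised natural-log median intensity across replicate spots of either probe orientation was taken. Protein bound to the array was stained with Alexa488 anti-GST antibody and scanned at 488 nm. The protein, GST-tagged P. falciparum DNA-binding domains from E. coli at about 25 μg on average, had been applied for 1 h to an Agilent 4 × 180k array of primer-extended double-stranded 36-bp intergenic genomic probes and negative controls.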

Sequence | gcPBM binding intensity (ln)
ACAACAAAAATAAGCACACACAAATATACATACATA [CACACA_site7664] | 11.3
AATAAAAAAATAAAATGTACATACAAATAAATAAAT [XGTACX_site5153] | 9.9
TACAATTTATGACACACACACAATAATACCTATATA [CACACA_site6704] | 10.3
AAATAATATATTCCTTGTACTTATTTCAATGAATTC [XGTACX_site7719] | 9.64
AAAATATAATATATTACACACATATATTTTATAAGT [CACACA_site668] | 9.82
ATACATTCAATGAAATGTACGTTTATTTACAGAAGA [XGTACX_site2999] | 9.6
AATAAAAAAAAAAAAAAAAAAAAAAAGACACTAAAA [CACACA_negctrl_site1075] | 9.53
TATATATATATATATATATATATTTTTATTATATAT [XGTACX_negctrl_site89] | 9.89
GTTTCAAAATTAAACACACACAAAAAAAAAAAAAAA [CACACA_site2680] | 9.72
AACTTTATTCCTAATTGTACACATATATATATATAT [XGTACX_site6823] | 10
AAAAAAAACGAACACACACACATTCAATATAAAACA [CACACA_site6170] | 10.5
ACTGTACTATAAAATACACACATATAAATATAAATA [CACACA_site3009] | 9.99
AATACACCCAGACACACACACAAAAAAAAAAAAAAA [CACACA_site513] | 10.1
TACAAACAGACATATACACACAAAAAAAAAATAAAA [CACACA_site2562] | 9.89
AATAAAAAGAAACACACACACACACCCATATATATA [CACACA_site3589] | 11.5
TTAATACCCAGACACACACACACAAAATAAAATACA [CACACA_site7968] | 11
ATACATTTTTGTAAAAGTACATATACATGCCCCCTT [XGTACX_site1367] | 9.72
TGATAAATATGGAGCACACACACATAAACATACATA [CACACA_site420] | 10.4
TAATATATTTATAAGTGTACACATTATATAAATCCC [XGTACX_site8875] | 9.64
AAATTGGGGCTTGTTACACACTTAGTGCGAGTTCTA [CACACA_site582] | 9.75
TTTTTTTTTCTCCATACACACTTGATAAAACTTTTT [CACACA_site4512] | 9.64
CTTATATTAAGTATTACACACATATATATAAATGCA [CACACA_site4581] | 9.65

Sequence | gcPBM binding intensity (ln)
AATATAAAAATGTTTACACACACACGGAAATATATT [CACACA_site7226] | 10.3
AATATAAAAATGTTTACACACACACCCAAATATATT [CACACA_site2511] | 10.2
TACATATAAAAGTACACACACACACCCATATATATA [CACACA_site941] | 11
TAAAAAAAAACAGAAACACACATTATTCATATATAT [CACACA_site2049] | 10.2
ATAAATAATATAAATACACACTAAAAAAAATATATA [CACACA_site4456] | 9.88
CATACAGATGGACACACACACACACCCACAGACAAA [CACACA_site4431] | 10.5
AAAATATAATATAATGCACACATAAAAAAAAAAAAA [CACACA_site7989] | 9.84
AATATAAATAAAAACACACACACACCGATATATATA [CACACA_site5283] | 10.8
GAATATTAAACAAACACACACACATATATTTATATA [CACACA_site7563] | 11.1
AAAGCACCCAGGCACACACACAAAGGAAAAGAAAAA [CACACA_site232] | 11
CATACACAAGAAAATTCACACACACCCATATATATA [CACACA_site9288] | 11.3
TAAAGAGTCATGTGGTGTACCTGCTTCACCACATAT [XGTACX_site1288] | 9.4
AAAAAATACATCAAAAGAAACATATATATATATATA [GTGCAC_negctrl_site719] | 9.59
TTTTTTTTGTTCTATACAATTATAAAAATAAAATAT [XGTACX_negctrl_site53] | 9.06
TTTTTTTGCATTTCATGTACATATATTGAGCTTAAA [XGTACX_site8485] | 9.6
CATAAAATATAAAACACACACACATATATATATATA [CACACA_site223] | 10.7
AAAAATAAAGAAACAGGTACGCATATATTAAGATAT [XGTACX_site8097] | 9.98
AACATACATAAACACACACACACACCCACAGAGACA [CACACA_site4430] | 11
AGATACAAGCACTATAGTACACATACTAAAAATATA [XGTACX_site5849] | 9.73
TATTTTTATTTTCCTTCACACATTTTTTATATTTTT [CACACA_site5830] | 9.83
ATATAAGAAATAAAGAAAAATGTGTTTTTTTTTTTT [XGTACX_negctrl_site396] | 9.6
AAAAAAGTTGTATTTGCACACATAAAAAAAAGATAT [CACACA_site3839] | 9.93

Sequence | gcPBM binding intensity (ln)
TATATATATAGACACACACACATATAAATAAATAAA [CACACA_site444] | 10.4
GGAATAACCAGACACACACACACATATAAATATGTA [CACACA_site7632] | 11.2
AAAAAAAACGGACACACACACATAAATATATATAAA [CACACA_site4260] | 11.3
TATAAATATAAATACACACACACATCAATACAGATA [CACACA_site5850] | 11
CACAAACAAAGACACACACACACACGCACAAAAATG [CACACA_site7193] | 10.7
CGCGCACACGGACACACACACACACGGATATAAATA [CACACA_site7102] | 11.3
TATAAGAGAATATATACACACAAAAATAAATACAGT [CACACA_site5000] | 10.9
AAAAAAAAAAAAAACACACACACACCCAAATACATA [CACACA_site708] | 10.5
CACAAAAATAAACACACACACATATATATATATATA [CACACA_site4704] | 10.4
TAAATTAAAAAACACACACACAAAAAAAAAAAAAAA [CACACA_site2263] | 11.2
AAAAAAAAAAAAAAAACACACACATACACCCAAAAA [CACACA_site7910] | 10.5
TAAGAAAAATATATATGTACACATATATATATATAT [XGTACX_site8542] | 9.61
TATATATATGGACACACACACATATAAATAAATAAA [CACACA_site4406] | 10.7
TATAATATTAATGACTGTACTCATACGTATATTTAT [XGTACX_site5493] | 9.76
TATGGTAAATACAACACACACACATATGTATTTATA [CACACA_site4666] | 10.3
ATAAAACAAAGACACACACACATACACAAAAAAAAA [CACACA_site7752] | 10.5
TATATACACATATATAAACACACAAAAAAAAAAAAA [CACACA_site8626] | 9.82
CTATTTCAGAAACACACACACACAAACAAACATATA [CACACA_site978] | 10.4
ATATTTATATATATATGTACATATGTGTGTTTTTAT [XGTACX_site3956] | 9.91
AACATTATAAGACACACACACACATATATAAATATA [CACACA_site6622] | 11.2
AAAGGATACAGACACACACACACATATATATATATA [CACACA_site906] | 10.8
TTGTTTTTTTTTTCTATAAGCATAAAAATGATATAA [XGTACX_negctrl_site356] | 9.27

Sequence | gcPBM binding intensity (ln)
TAAACACCCATATAAACACACATATAAACACCCATA [CACACA_site5382] | 10.3
ATCCATTATTTTTGTTGTACGGGTAACTTTAAAAAG [XGTACX_site2226] | 9.5
TATTTATATAGACACACACACATATATTTATATTTT [CACACA_site7240] | 10.4
ATCAAATAATAGCAAACACACAAAAAATAAAAAAAA [CACACA_site4146] | 9.93
GCTTGGATATATTAATGTACTTATATATTATGTTGT [XGTACX_site3768] | 9.82
TATTTATGCACGCGTGCACACACATATGAAAAAAGG [CACACA_site9090] | 9.87
AGTCAATTTTGTGTGTCAACATTTATATAAAGAATG [TGCATGCA_negctrl_site400] | 9.71
TATAGATACAGATACACACACACACCGACATATATA [CACACA_site5832] | 10.7
TCATAGTATAGACACACACACACACGCATATAAATA [CACACA_site6915] | 10.5
TATCATATATTATATGCACACATGTTTTTCAAGAAT [CACACA_site1892] | 9.74
CAAAAAAATGTGAAGGCATGCAAATATGTAAAATAA [TGCATGCA_site921] | 10.9
AATATGTGAATATAATCACACACAATACGGAAACAC [CACACA_site8875] | 10.7
TATAAAACACACACACATATATATATATATTTATAT [TGCATGCA_negctrl_site48] | 11.2
AAAAAAAAAAAAAACACACACACACGCATAAATATA [CACACA_site6217] | 11.5
AAAAAAAAAAAACACACACACACACCCATACATACA [CACACA_site707] | 11.4
ATAATATAACAATACGCACACGTATACAAAAAAAAA [CACACA_site5703] | 9.99
GTGTACAAAATATGGTAATAAAGTAGTTACATGAAT [CACACA_negctrl_site1775] | 9.86
ATTTTTTTGTTATTGTTGAAAAGATGGTTCTTTTTT [CACACA_negctrl_site1346] | 9.52
AAAGAAGGGAAACACACACACACACCCACAAAAAAA [CACACA_site3766] | 11.4
TATTTTTTGAAAAGTTCACACATCCAACTCGAGTTG [CACACA_site4412] | 9.62
AGGAAGGAAATAAATCAACACACATATATTATATAT [CACACA_site8678] | 9.87
TACAATACCGTACAGGTGCAACTAGCCAAAAAAAAG | 9.75
